rCAG binder: r(CAG) repeat RNA binding. 370,000 tested, 1.3% active. TO-PRO-1 dye displacement fluorescence. inhibition, % at 3 µM;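 active = inhibition above the plate cutoff, the mean of all test compounds on that plate plus 3 SD, cut at about 35% in these data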;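 note: 0% = DMSO alone and 100% = 100 µM mitoxantrone as full dye displacement; higher means more dye released from RNA so lower well fluorescence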
AHR act: activators of human aryl hydrocarbon receptor; AHR-responsive luciferase reporter cells, luminescence; P35869; activation, % at 5 µM; 320,000 tested, 2.5% active; AID 2796; in the data active = activation above about 47%;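 note: 0% = vehicle wells and 100% = reference agonist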
Target sequence (P35869 whole entry, looked up): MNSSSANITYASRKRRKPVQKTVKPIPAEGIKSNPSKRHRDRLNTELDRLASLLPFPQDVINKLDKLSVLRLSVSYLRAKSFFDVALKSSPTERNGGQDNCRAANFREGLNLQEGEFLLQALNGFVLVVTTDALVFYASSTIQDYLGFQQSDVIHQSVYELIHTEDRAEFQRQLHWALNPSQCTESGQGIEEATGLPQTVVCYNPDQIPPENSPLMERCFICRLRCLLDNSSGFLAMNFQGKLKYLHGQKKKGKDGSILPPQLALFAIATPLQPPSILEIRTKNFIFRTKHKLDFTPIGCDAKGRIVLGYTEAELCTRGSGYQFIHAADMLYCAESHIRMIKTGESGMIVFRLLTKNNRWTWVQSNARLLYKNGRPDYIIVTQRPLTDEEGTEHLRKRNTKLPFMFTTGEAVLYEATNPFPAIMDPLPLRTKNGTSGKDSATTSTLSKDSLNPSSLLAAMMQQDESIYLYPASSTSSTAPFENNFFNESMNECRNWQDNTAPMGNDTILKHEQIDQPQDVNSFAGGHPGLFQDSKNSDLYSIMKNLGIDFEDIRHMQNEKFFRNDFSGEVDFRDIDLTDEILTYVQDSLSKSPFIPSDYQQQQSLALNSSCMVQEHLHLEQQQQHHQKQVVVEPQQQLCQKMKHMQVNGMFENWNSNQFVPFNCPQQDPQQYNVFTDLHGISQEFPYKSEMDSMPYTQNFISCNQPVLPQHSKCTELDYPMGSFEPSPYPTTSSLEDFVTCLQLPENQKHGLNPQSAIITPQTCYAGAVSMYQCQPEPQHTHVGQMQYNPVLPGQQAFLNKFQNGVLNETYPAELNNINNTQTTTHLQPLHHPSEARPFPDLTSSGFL
GRIN3A LBD mod: NR3A (human) ligand-binding domain modulation | AID 1259313 | NR3A LBD differential scanning fluorimetry, Tm shift; 0% = protein alone, 100% = glycine-bound protein | Tm shift relative to glycine control, % at 25 µM | 340,000 tested, 2.5% active;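 active = melting temperature shift of at least 10% of the positive control shift, at one fixed dose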
proKLK7 act: activators of human kallikrein-7 zymogen. P49862. purified proKLK7, EDANS-DABCYL substrate fluorescence; 100% is mature enzyme control, 0% vehicle. activation, % at 7 µM. 370,000 tested, 0.9% active;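 active = activation above the mean of all tested compounds plus 3 SD, computed per campaign excluding outliers beyond control limits, cut at about 13% in these data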
ADAM10 inh: inhibitors of human ADAM10; inhibition, % at 7 µM; AID 720582; recombinant ADAM10, EDANS/DABCYL FRET peptide cleavage, 3 h; 370,000 tested, 0.62% active; O14672;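 active = inhibition above a per-campaign cutoff equal to the mean of compounds falling between control-based bounds plus 3 SD, cut at about 20% in these data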;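 note: 0% = DMSO wells while the 100% control is not disclosed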
ADAM17 inh: ADAM17 inhibition, QFRET primary screen. P78536. recombinant ADAM17, EDANS/DABCYL FRET peptide cleavage. inhibition, % at 6.95 µM. 370,000 tested, 0.83% active;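 active = inhibition above the mean of compounds lying between control limits plus 3 SD, set per campaign, cut at about 8.5% in these data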;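 note: 0% = DMSO-only wells as the low control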
The depositor's hits bear a star; / = no result shown. In the library only some 7% were active in any assay of this set; here they are far more common.

SMILES	rCAG binder	AHR act	GRIN3A LBD mod	proKLK7 act	ADAM10 inh	ADAM17 inh
CC(=O)c1cc(-c2cc3ccccc3o2)c(=O)n2c1CCC2	7	/	/	0	-25	-7
COc1ccc(S[C@]2(C(=O)N3CCOCC3)CC(=O)N(C(=O)C3CC3)[C@@H]2c2ccc(OC)cc2)cc1	4	/	/	0	0	0
CC(=O)Oc1ccc(-c2cccc(C(=O)N(C)c3ccc(O)cc3)c2)cc1	1	5	-2	-1	-5	-2
COc1cc(/C=C2/C(=O)ON=C2c2ccccc2)ccc1O	0	5	11*	1	-2	-2
O=c1c2ccccc2n(Cc2ccccc2)n1[C@@H](Cc1ccccc1)Cn1cc(C2CCCC2)nn1	7	/	/	-4	-426	-120
COC(=O)c1ccc(/C=N/NC(=O)c2ccc3nc[nH]c3c2)cc1	2	1	11*	0	6	1
COc1ccccc1N1CCN(S(=O)(=O)c2ccc3c(c2)n(C)c(=O)c(=O)n3C)CC1	5	/	/	0	-1	0
COc1ccc(CCNC(=O)C(=O)c2c[nH]c3ccccc23)cc1OC	-1	/	1	1	2	3
N#Cc1cc2ccccc2nc1SCC(=O)NC1CC1	1	64*	-4	-1	-6	-1
O=C(c1ccco1)N1CCN(c2ncnc3c2[nH]c2ccc(Cl)cc23)CC1	/	81*	/	/	/	/
C/C(=N\N1CCN(c2ccccc2)CC1)c1ccc(O)cc1	-1	/	10*	0	-6	4
Cc1ccc(N=Cc2cc3c(cc2O)OC(N)=C(C#N)C3c2ccccc2)cc1 (stereo not drawn)	10	12	12*	-30	-59	-15
Cc1cc(C(=O)O)ccc1-c1ccc(/C=C2\SC(=O)N(CC(=O)Nc3ccc4c(c3)OCO4)C2=O)o1	11	/	/	0	-13	-2
CCN(CC)c1ccc(/C=N/NC(=O)CNC(=O)c2ccccn2)cc1	0	60*	-1	-2	-175	-42
O=C(OCc1cn(Cc2cccc(C(F)(F)F)c2)nn1)N1CCOCC1	0	/	/	0	-1	-3
C=CCn1c(COc2ccc3c(c2)CCCC3)nnc1SCC(=O)Nc1cccc(SC)c1	7	3	-5	0	31*	16*
COc1cc(/C=C/C(=O)Nc2ccc(C(C)=O)cc2)cc(OC)c1OC	2	-6	0	-1	-24	-5
Cn1c(O)c(C2=c3ccccc3=NC2=O)[nH]c1=S	1	61*	-1	0	11	3
COC(=O)[C@]12C[C@H](CC(=O)N3CCC(c4ccccc4)CC3)C(=O)N(Cc3cccc4ccccc34)C1=C[C@H](COCc1ccccc1)O[C@@H]2C	11	/	/	0	3	-4
COC(=O)c1ccc(NC(=O)CNc2ccccc2)cc1	-3	1	42*	-1	0	-4
CC(C)(C)c1csc(N(CCC#N)CCC#N)n1	-3	2	14*	0	-4	-6
O=C(O)c1cccc(NS(=O)(=O)c2ccc3c4c(cccc24)C(=O)N3)c1	0	4	2	1	-5	-1
O=[N+]([O-])c1cc([N+](=O)[O-])c2n[nH]c(-c3ccccc3)c2c1	-1	29	-2	0	-3	-3
CC(=O)n1cc(/C=N/NC(=O)c2ccc(Cl)cc2)c2ccccc21	21	4	15*	0	-2	-3
COc1cc(C(=O)NCC(=O)N/N=C/c2ccc(-c3cccc([N+](=O)[O-])c3)o2)cc(OC)c1OC	12	1	-1	0	-1	-5
CC(C)Cc1nnc(NC(=O)C2=COCCO2)s1	0	7	0	0	-4	-4
CCOC(=O)[C@@]12CN(C(=O)OC(C)(C)C)CC=C1N(Cc1ccc(OC)cc1)C(=O)[C@H]2CC(=O)NCCCOC	0	/	/	0	-3	-1
CCOc1ccc(C(=O)Nc2ccc(Cc3ccncc3)cc2)cc1Br	0	-2	-5	-1	11	3
O=C(NCCc1ccccc1)OCc1cn(Cc2ccccc2Cl)nn1	0	/	/	0	-1	0
O=C(NCCN1C(=O)S/C(=C\c2ccccc2)C1=O)C1CCN(S(=O)(=O)c2cccs2)CC1	-1	-3	15*	-1	2	2

Compound activity (PubChem)
